{
  "source": "PubChem BioAssay (NCI)",
  "note": "The panel holds about 83,000 compounds, 20% with a hit somewhere; the sample as a whole holds those more often.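 The test compound was applied at a single concentration to cells in 96-well plates for 48 hours, and percent growth was recorded.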 Unmarked numbers belong to inactive results. Activity calls are given as the source filed them.",
  "data": [
    {"system": "IGROV1 ovarian", "assay": "NCI-60 one-dose screen, 48 h (100 = growth as untreated, 0 = no growth, -100 = all killed)", "settings": "10 µM unless noted", "experimental": "Growth inhibition of the IGROV1 human tumor cell line is measured as a screen for anti-cancer activity. Cells are grown in 96 well plates and exposed to the test compound for 48 hours. Compounds are tested at a single concentration, which is 10^-5 M for most compounds. The reported endpoint is percent growth (GI% or GIPRCNT), where numbers from 0 - 100% represent growth inhibition, and numbers from -100% - 0 represent cell death. For example, a value of 40 represents 60% growth inhibition. A value of 0 means no net growth occurred over the course of the experiment. A value of -40 indicates 40% of cells at the beginning of the experiment died by the end of the experiment. A value of -100 means all cells are dead at the end of the experiment.\nNCI-60 Human Tumor Cell Lines Screen was performed using the standard one-dose NCI protocol, which is described in more detail at https://dtp.cancer.gov/discovery_development/nci-60/default.htm.\nCompounds with GIPRCNT values below 10 were considered active. Activity score was based on GIPRCNT using the following formula: […]\nScore is 0 for GIPRCNT values of 100 or above, 50 for GIPRCNT values of 0, and 100 for GIPRCNT values of -100.", "values": [
      {"smiles": "CCC(O)C(C)(C)C", "note": "(stereo not given)", "growth": "112%"},
      {"smiles": "Cc1ccc(NC(=O)Nc2ccc(-c3cccnc3)cc2N2CCC(CO)CC2)cc1", "growth": "63.1%"},
      {"smiles": "CCN(CC)CCNc1ccc(Cl)cc1Cl", "growth": "110%"},
      {"smiles": "CCOC(=O)C(C(C)=O)c1nc2sc3cc(Cl)ccc3n2c(=N)c1C#N", "note": "(stereo not given)", "growth": "84.3%"},
      {"smiles": "C[N+]1(CCC[N+]2(C)C[C@@H]3[C@H](C2)[C@@H]2C=C[C@H]3C2)CCOCC1", "note": "(stereo not given in full)", "growth": "103%"},
      {"smiles": "CCC(=O)Nc1ccccc1C#C/C=C\\C#Cc1ccccc1C(F)(F)F", "growth": "-21.8% (active)"},
      {"smiles": "CCCCN(CCCC)CCCOC(=O)c1ccc(N)cc1", "growth": "75.8%"},
      {"smiles": "COc1cc(/C=C2\\COc3ccc(O)cc3C2=O)cc(OC)c1", "growth": "73.2%"},
      {"smiles": "CCOC(=O)C1=C(C)N2C(=NC3=C(CCC/C3=C\\c3ccc(Cl)cc3)C2c2ccc(Cl)cc2)S1", "note": "(stereo not given)", "growth": "12.8%"},
      {"smiles": "N#CCNc1ccccc1N", "growth": "89.3%"},
      {"smiles": "O=C1CCCN1C1CCN(Cc2cc3ccccc3[nH]c2=O)c2ccccc21", "note": "(stereo not given)", "growth": "90%"},
      {"smiles": "Cc1cc(C)c2c(c1)N1OC(C2)C[C@H]1/C=C/c1ccccc1", "note": "(stereo not given in full)", "growth": "82.3%"},
      {"smiles": "COc1cc(/C=C/C(=O)c2c(-c3ccc(F)cc3)nc3sc(C)nn23)cc(OC)c1OC", "growth": "28.7%"},
      {"smiles": "CCCCC(C#N)C(N)=O", "note": "(stereo not given)", "growth": "113%"},
      {"smiles": "CCCc1cccc(CCC)c1O", "growth": "125%"},
      {"smiles": "COc1ccc(-c2nnc(COc3ccc(NC(=O)Nc4cc(C(F)(F)F)cc(C(F)(F)F)c4)cc3F)o2)cc1", "growth": "44.4%"},
      {"smiles": "N#Cc1ccc(NC(=O)Nc2ccc(Oc3ccc(NC(=O)Nc4ccc(C#N)cc4)cc3)cc2)cc1", "growth": "-21.5% (active)"},
      {"smiles": "Cn1c(=O)c2nc(SCc3ccccc3)n(C)c2n(C)c1=O", "growth": "139%"},
      {"smiles": "CCC[C@H](N[C@@H](C)C(=O)N1[C@H](C(=O)O)C[C@@H]2CCCC[C@@H]21)C(=O)OCC", "growth": "108%"},
      {"smiles": "O=C1/C(=C/c2ccc([N+](=O)[O-])o2)Oc2ccc(Cl)cc21", "growth": "-53.6% (active)"},
      {"smiles": "c1cncc(CNc2ccccc2-c2nnc(Nc3ccc4c(c3)OCO4)o2)c1", "growth": "25.2%"},
      {"smiles": "COc1cc(NC(=O)c2cc3ccccc3cc2O)c(OC)cc1Cl", "growth": "-31% (active)"},
      {"smiles": "Cc1ccc2c(c1)C(=O)/C(=C/c1ncc([N+](=O)[O-])n1C)O2", "growth": "-26.5% (active)"},
      {"smiles": "COc1cc2cn3c4ccc(O)cc4nc(N)c3c2cc1OC", "growth": "33.9%"},
      {"smiles": "Fc1ccc([C@@H]2CCNC[C@H]2COc2ccc3c(c2)OCO3)cc1", "growth": "72%"},
      {"smiles": "Cc1c(C(N)=O)sc2ncn(Cc3ccccc3)c(=O)c12", "growth": "2.39% (active)"},
      {"smiles": "COC(=O)[C@]1(CCSC)N[C@H](c2cn(-c3ccccc3)nc2C)[C@@H]2C(=O)N(c3ccccc3)C(=O)[C@@H]21", "growth": "118%"},
      {"smiles": "O=C(Nc1ccc(Cl)cc1Cl)Nc1ccc(-c2cccnc2)cc1N1CCC(CO)CC1", "growth": "34.8%"},
      {"smiles": "O=C1C2C3C=CC(O3)C2C(=O)N1Nc1ccccc1", "note": "(stereo not given)", "growth": "124%"},
      {"smiles": "Clc1ncn[nH]1", "growth": "105%"},
      {"smiles": "CCOC(=O)C1=C(COCCN)NC(C)=C(C(=O)OC)C1c1ccccc1Cl", "note": "(stereo not given)", "growth": "73.6%"},
      {"smiles": "C[C@]12CC[C@@H]3c4ccc(O)c([N+](=O)[O-])c4CC[C@H]3[C@@H]1CC[C@@H]2NS(=O)(=O)c1cccc(Br)c1", "growth": "34.8%"},
      {"smiles": "O=[N+]([O-])c1ccc(Oc2cccc(C(F)(F)F)c2)c([N+](=O)[O-])c1", "growth": "12.3%"},
      {"smiles": "COc1ccc(-n2nc3c(c2-c2ccc(OC)c(OC)c2)-c2oncc2CC3)cc1", "growth": "99.1%"},
      {"smiles": "CC[N+](CC)(CCOCCOCC[N+](CC)(CC)Cc1ccc([N+](=O)[O-])cc1)Cc1ccc([N+](=O)[O-])cc1", "growth": "125%"},
      {"smiles": "Cc1ccc(C(C)C)cc1NC(=O)Nc1ccc([N+](=O)[O-])cc1", "growth": "6.68% (active)"},
      {"smiles": "O=[N+]([O-])c1ccc2c(c1)S(=O)c1cc([N+](=O)[O-])ccc1N2", "growth": "117%"},
      {"smiles": "O=C1NCN(CCO)CN1", "growth": "115%"},
      {"smiles": "O=C(C(Br)Br)C(Br)C(Br)c1ccccc1", "note": "(stereo not given)", "growth": "84.3%"},
      {"smiles": "C[n+]1c2ccccc2c(NC2CCNCC2)c2[nH]c3ccccc3c21", "growth": "-20.9% (active)"}
    ]}
  ]
}
